An excerpt weighted towards active compounds, which were near 2.6% of everything screened.
CRFR2-BP ag: agonists of human CRF-binding protein/CRF-R2 receptor complex; AID 588473; HEK293 CRF-R2/CRF-BP, calcium dye fluorescence (FLIPR); percent of saturating CRF peptide response; 0.46% of 350,000 active; activation, % at 13.2 µM;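 active = activation of at least 50%, plus an integration ratio under a set limit after plate pattern correction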
IDE act: IDE (human) activation, cell-based. 0.073% of 340,000 active. activation, % at 5.96 µM. HEK cells, FAbeta-B cleavage, fluorescence polarization; 0% vehicle, 100% cell-free pure enzyme wells. P14735;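 active = activation above the mean of all tested compounds plus 3 SD, set per screening campaign, cut at about 17% in these data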
Target sequence (P14735 whole entry, looked up): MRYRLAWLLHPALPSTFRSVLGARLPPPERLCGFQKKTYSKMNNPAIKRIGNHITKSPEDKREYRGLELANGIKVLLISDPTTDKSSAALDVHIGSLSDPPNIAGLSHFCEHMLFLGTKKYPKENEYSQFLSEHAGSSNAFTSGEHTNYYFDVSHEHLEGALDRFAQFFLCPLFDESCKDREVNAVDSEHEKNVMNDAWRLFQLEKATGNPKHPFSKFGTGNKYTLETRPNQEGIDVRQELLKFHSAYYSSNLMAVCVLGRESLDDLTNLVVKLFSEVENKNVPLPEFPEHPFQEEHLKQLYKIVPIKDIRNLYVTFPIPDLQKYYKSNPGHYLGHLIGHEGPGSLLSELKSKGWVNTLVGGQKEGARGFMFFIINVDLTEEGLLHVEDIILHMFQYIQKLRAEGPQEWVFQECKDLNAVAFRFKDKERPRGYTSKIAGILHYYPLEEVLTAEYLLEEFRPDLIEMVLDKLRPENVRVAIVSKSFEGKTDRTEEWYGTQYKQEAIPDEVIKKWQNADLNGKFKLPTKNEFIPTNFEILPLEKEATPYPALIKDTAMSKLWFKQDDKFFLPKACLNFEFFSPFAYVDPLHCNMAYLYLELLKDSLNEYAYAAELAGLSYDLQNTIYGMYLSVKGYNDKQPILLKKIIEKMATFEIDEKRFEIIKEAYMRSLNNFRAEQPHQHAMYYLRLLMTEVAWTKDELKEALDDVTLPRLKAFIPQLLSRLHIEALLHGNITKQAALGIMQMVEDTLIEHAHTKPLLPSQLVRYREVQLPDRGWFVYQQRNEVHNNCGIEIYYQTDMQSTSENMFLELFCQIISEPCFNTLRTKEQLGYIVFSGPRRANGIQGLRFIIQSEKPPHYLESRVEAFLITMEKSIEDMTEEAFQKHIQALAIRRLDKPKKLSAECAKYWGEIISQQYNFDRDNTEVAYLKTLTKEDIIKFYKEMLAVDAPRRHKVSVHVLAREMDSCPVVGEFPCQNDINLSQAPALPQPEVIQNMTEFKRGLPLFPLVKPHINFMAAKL
IDE inh: inhibits human insulin-degrading enzyme in HEK cells. inhibition, % at 5.59 µM. P14735. 0.41% of 320,000 active. FAbetaB cleavage, fluorescence polarization;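 active = percent inhibition above the average of all tested compounds plus 3 SD, set per screening campaign, cut at about 16% in these data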;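 also: IDE supplied by intact live HEK cells; FP after avidin binding of uncleaved biotin substrate so inhibition keeps polarization high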
TPT1 inhibitor: C. albicans TPT1 enzyme inhibition; inhibition, % at 5 µM; 0.81% of 300,000 active; recombinant caTPT1, FP RNA substrate dephosphorylation;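 active = inhibition above the mean of all tested compounds plus 3 SD, set per screening campaign, cut at about 24% in these data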
Myeloid diff 2: promotes myeloid progenitor differentiation. calls only at 10 µM. 1% of 360,000 active. AID 624256. ER-HoxA9 myeloid progenitors, lysozyme-GFP differentiation, flow cytometry;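 active = normalized GFP-positive differentiation at or above the plate's own cutoff, the solvent-only control mean plus 3 SD; inconclusive = no clear call, values can overlap the other calls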;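 also: cells exposed to compound for four days before flow analysis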
CRFR2-BP antag: CRF-BP/CRF-R2 complex antagonism; HEK293 CRF-R2/CRF-BP, CRF-induced calcium fluorescence; inhibition, % at 11.8 µM; 0.59% of 350,000 active; AID 588475;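 active = inhibition of the ligand-induced calcium signal above about 50% at the single tested concentration, limit read from the data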
Myeloid diff CP1: compounds promoting myeloid differentiation | shares compounds with Myeloid diff 2 | ER-HoxA9 myeloid progenitors, GFP/Mac1 double-positive flow | calls only | 2% of 2,300 active;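 active = share of green or green-and-red cells above 9 and 9% in run 1 or 4 and 3% in run 2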
GFP autofluor: counter-screen for myeloid differentiation promoters: compound fluorescence; shares compounds with Myeloid diff 2; 7.4% of 2,300 active; fluorescence response, % (no concentration beside the values); ER-HoxA9 myeloid progenitors, no estrogen, GFP autofluorescence flow cytometry; vehicle wells 0%, positive control 100%;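 active = over 5% cells positive for green fluorescent reporter, or over 2% positive for both it and APC stain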
Of the large screens only hits and unclear results are named; the others gave an inactive call (follow-up assays come after a bar, where shown); ! = not confirmed by another sample.

COc1ccc2[nH]c3c(c2c1)CCN1C(=O)C(CC(=O)NC(C)(C)C)C[C@H](C(=O)N(C(C)C)C(C)C)[C@@]31C (stereo not given in full)	none (no result: IDE inh, TPT1 inhibitor)
Nn1cnnc1SC1CCCCC1NS(=O)(=O)c1ccccc1 (stereo not given)	Myeloid diff 2 active | Myeloid diff CP1 inactive | GFP autofluor inactive
O=C(NCC(=O)N(c1cccnc1)C(C(=O)NC1CCCC1)c1cccs1)c1ccco1 (stereo not given)	none | Myeloid diff CP1 inactive | GFP autofluor 67.0
CCOc1ccc(OCc2ccc(C(=O)NN)o2)cc1	Myeloid diff 2 active | Myeloid diff CP1 inactive | GFP autofluor inactive
CCn1cc(C(=O)N2CCN(c3ccccc3F)CC2)c(=O)c2ccc(C)nc21	none
Cc1ccc2nsnc2c1NC(=O)c1ccc(-c2cc(Cl)ccc2Cl)o1	none
Cc1cc(NC(=O)CSc2nc(C3CC3)nc3sc(C)c(C)c23)no1	none | Myeloid diff CP1 inactive | GFP autofluor 2.7
Cc1cc2c(cc3c(=O)n(CC(=O)NCCCN4CC(C)CC(C)C4)ncn32)s1 (stereo not given)	none
CCCCNC(=O)C[C@@H]1C[C@@]2(C(=O)OCC)CCC=C2N(Cc2ccc(Cl)cc2Cl)C1=O	none (no result: CRFR2-BP ag, IDE act, IDE inh, TPT1 inhibitor, CRFR2-BP antag)
Cc1cccc(Cn2ncc(Cl)c(Cl)c2=O)c1	none | Myeloid diff CP1 inactive | GFP autofluor inactive
CC1CN(C(=O)COC(=O)Cc2ccc(Cl)cc2)CC(C)O1 (stereo not given)	none (no result: TPT1 inhibitor)
O=C(NCCCNCc1ccccc1)c1ccccn1	Myeloid diff 2 active! | Myeloid diff CP1 inactive | GFP autofluor inactive
CC(=O)Nc1sc(C)c(C)c1C(=O)OCC(=O)Nc1ccc(S(N)(=O)=O)cc1	Myeloid diff 2 active (no result: TPT1 inhibitor) | Myeloid diff CP1 inactive | GFP autofluor inactive
CC(=O)Nc1ccccc1-c1nc2cc(C#N)c(C#N)cc2[nH]c1=O	none
CCCCCCCCCCSc1n[nH]c(NC(C)=O)n1	none
COCc1c(C)cc(C)c(/C=N/O)c1C	none | Myeloid diff CP1 inactive | GFP autofluor inactive
CCOC(=O)C1(CC2CCCCO2)CCN(Cc2nc(C(C)C)cs2)CC1 (stereo not given)	none
COCCNc1nc(NCc2cccc(OC)c2)c2sc(-c3ccccc3)cc2n1	Myeloid diff 2 active (no result: CRFR2-BP ag, IDE act, IDE inh, TPT1 inhibitor, CRFR2-BP antag) | Myeloid diff CP1 inactive | GFP autofluor inactive
Cn1c(N)c(C(=O)COC(=O)CNC(=O)c2ccccc2)c(=O)n(C)c1=O	none (no result: TPT1 inhibitor)
O=C1CCC/C=C/C[C@@H](CC(=O)N(CCO)Cc2ccccc2)C(=O)NC[C@@H](c2ccccc2)O1	none (no result: TPT1 inhibitor) | Myeloid diff CP1 inactive | GFP autofluor inactive
CSc1cccc(NC(=O)c2ccc(Cl)nc2)c1	none | Myeloid diff CP1 inactive | GFP autofluor inactive
Cc1cc(C)nc(/N=C(/NC(=O)Nc2cccc(Cl)c2)Nc2ccccc2)n1	none | Myeloid diff CP1 inactive | GFP autofluor inactive
COc1ccc(Cc2nnc(NC(=O)C3CCCO3)s2)cc1OC (stereo not given)	Myeloid diff 2 active | Myeloid diff CP1 inactive | GFP autofluor inactive
COc1ccc(/C(C)=N/NC(=O)C(NC(=O)c2ccccc2)c2n[nH]c(=O)c3ccccc23)c(OC)c1 (stereo not given)	none
COc1cccc(CN(C)CCCn2cnc3c(SC)ncnc32)c1	none (no result: IDE act, IDE inh, TPT1 inhibitor)
Cc1ccc(CC(=O)Nc2ccc(S(=O)(=O)Nc3nccc(C)n3)cc2)cc1	none | Myeloid diff CP1 inactive | GFP autofluor inactive
CCc1ccc(CNCc2ccc(OCC(O)CN(C)Cc3ccccc3)cc2)nc1 (stereo not given)	Myeloid diff 2 active | Myeloid diff CP1 inactive | GFP autofluor inactive
CCOC(=O)c1c(NC(=O)C(C)OC(=O)c2ccc(NC(=O)CC#N)cc2)sc2c1CCCC2 (stereo not given)	Myeloid diff 2 active | Myeloid diff CP1 inactive | GFP autofluor inactive
Cc1ccc(CN2CCN(Cc3ccc4cc(F)ccc4n3)CC2CCO)o1 (stereo not given)	none
Cc1ccc(NC(=S)NNc2ncc(C(F)(F)F)cc2Cl)cc1	none
OC[C@@H]1CN(Cc2ccccc2)C[C@H](n2cnc3c(NCc4ccco4)ncnc32)O1	Myeloid diff 2 active (no result: CRFR2-BP ag, IDE act, IDE inh, TPT1 inhibitor, CRFR2-BP antag) | Myeloid diff CP1 inactive | GFP autofluor inactive
COc1ccc(CCNC(=O)COC(=O)c2cc(OC)c(OC)cc2OC)cc1OC	none
COc1cc(CN2CCN(Cc3ccc4cc(F)ccc4n3)CC2CCO)cc(OC)c1 (stereo not given)	none | Myeloid diff CP1 inactive | GFP autofluor inactive
Cc1ccc(/C=[N+](/C)[O-])cc1	none | Myeloid diff CP1 inactive | GFP autofluor inactive
COc1ccc2nc(NC(=O)CSc3n[nH]c(N)n3)sc2c1	none
COc1ccc2c(c1)[n+](=O)c(C(C)=O)c(C)n2[O-]	none
COc1cccc(C(=O)Nc2ccc(F)cc2F)c1	none | Myeloid diff CP1 inactive | GFP autofluor inactive
Cc1ccccc1NC(=O)c1sc2nc[nH]c(=O)c2c1C	none | Myeloid diff CP1 inactive | GFP autofluor inactive
CC1=CC(=C(C#N)C#N)c2ccccc2N1C	none | Myeloid diff CP1 inactive | GFP autofluor inactive
O=[N+]([O-])c1cccc(-c2csc(N/N=C/c3cccc(O)c3)n2)c1	none
CCn1c2nc(SCCN3CCOCC3)nnc2c2cc(C)cc(C)c21	none
CC(=O)Nc1nnc(SCC(=O)NC(C)(C)C)s1	none
O=C(NCC(=O)N(c1cccnc1)C(C(=O)NC1CCCCC1)c1cccnc1)c1ccco1 (stereo not given)	none
O=CNc1cc(-c2ccccc2)cn2c(-c3ccc(F)c(Cl)c3)cnc12	none (no result: CRFR2-BP ag, IDE act, IDE inh, TPT1 inhibitor, CRFR2-BP antag)
Cc1cccc(-c2nnc(-c3cccc(NC(=O)Cc4cccs4)c3)o2)c1	none | Myeloid diff CP1 inactive | GFP autofluor inactive
CCOC(=O)[C@]12CCC=C1N(Cc1ccc(Cl)cc1Cl)C(=O)[C@H](CC(=O)NCCCOC)C2	none (no result: CRFR2-BP ag, IDE act, IDE inh, TPT1 inhibitor, CRFR2-BP antag)
Cc1cccc(NC(=S)NCC23C=CC(O2)C2C(=O)N(c4ccc(Cl)cc4)C(=O)C23)c1 (stereo not given)	Myeloid diff 2 active | Myeloid diff CP1 inactive | GFP autofluor inactive
CC(C)CN(C(=O)CN(C)C(=O)Cc1c(F)cccc1Cl)c1c(N)n(CC(C)C)c(=O)[nH]c1=O	none (no result: IDE act, IDE inh, TPT1 inhibitor)
COc1ccccc1CN(Cc1nc2ccccc2c(=O)[nH]1)C(=O)Nc1ccc(C)cc1	none | Myeloid diff CP1 active | GFP autofluor inactive
COc1ccc(CC(NC(C)=O)C(=O)NC2CCN(S(=O)(=O)c3ccccc3)CC2)cc1OC (stereo not given)	none
C=CC[C@@H](CC(=O)OC(C)(C)C)C(=O)OC[C@@H]1CCCN1C(=O)[C@@H](CC=C)CC(=O)N(CCO)Cc1ccccc1	none (no result: TPT1 inhibitor)
CCOc1ccc(N2C(=O)CS/C2=N/NC(=O)COc2ccc3ccccc3c2)cc1	none | Myeloid diff CP1 inactive | GFP autofluor inactive
Brc1ccc(-c2csc3[n+]2CCCCC3)cc1	Myeloid diff 2 active | Myeloid diff CP1 active | GFP autofluor inactive
CN(C)N=Nc1ccc(-c2cn(Cc3ccccc3)cn2)cc1	none | Myeloid diff CP1 inactive | GFP autofluor inactive

Screens as filed in PubChem BioAssay.
